Sampled rows, rich in hits. Any-hit rate of the full collection: about 1.6%.
KCNQ2 block: blocks the rat KCNQ2 potassium channel; O88943; CHO-K1 KCNQ2, FluxOR thallium flux, 20 min; stronger effect = lower value; B-score at 10 µM; hit rate 1.1% among 310,000; AID 2156;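 active = fluorescence ratio B-score at most minus 3 library SDs, with starting brightness B-score within 2 library SDs, cut at about -5.5 in these data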
Target sequence (O88943 whole entry, looked up): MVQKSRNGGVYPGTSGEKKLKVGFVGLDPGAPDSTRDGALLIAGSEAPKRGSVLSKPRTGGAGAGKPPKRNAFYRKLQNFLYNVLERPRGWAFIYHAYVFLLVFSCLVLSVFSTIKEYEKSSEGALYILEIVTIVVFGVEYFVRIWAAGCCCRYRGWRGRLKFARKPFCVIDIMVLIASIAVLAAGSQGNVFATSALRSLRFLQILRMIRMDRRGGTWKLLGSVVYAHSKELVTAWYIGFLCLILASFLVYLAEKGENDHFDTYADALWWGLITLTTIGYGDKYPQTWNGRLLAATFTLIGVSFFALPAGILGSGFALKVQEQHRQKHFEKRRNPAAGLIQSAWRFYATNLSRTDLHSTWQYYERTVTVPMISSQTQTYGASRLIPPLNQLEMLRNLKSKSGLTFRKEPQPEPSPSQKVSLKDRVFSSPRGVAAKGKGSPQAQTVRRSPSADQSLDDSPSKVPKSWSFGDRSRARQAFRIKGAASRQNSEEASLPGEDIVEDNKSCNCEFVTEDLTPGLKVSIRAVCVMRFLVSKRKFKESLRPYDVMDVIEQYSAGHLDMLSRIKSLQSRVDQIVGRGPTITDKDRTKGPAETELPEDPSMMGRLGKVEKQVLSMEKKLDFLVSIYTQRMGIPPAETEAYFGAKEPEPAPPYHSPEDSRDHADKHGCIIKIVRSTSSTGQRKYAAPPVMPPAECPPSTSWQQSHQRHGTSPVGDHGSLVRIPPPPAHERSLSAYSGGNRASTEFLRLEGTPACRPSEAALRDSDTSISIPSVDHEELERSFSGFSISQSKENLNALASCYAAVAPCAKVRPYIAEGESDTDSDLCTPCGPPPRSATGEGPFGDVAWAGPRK
KCNQ2 enhance: KCNQ2 (rat) channel potentiation; hit rate 0.54% among 310,000; B-score at 10 µM; AID 2239; CHO-K1 KCNQ2, FluxOR thallium flux fluorescence; stronger effect = higher value; O88943;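 active = fluorescence ratio B-score at least 3 SD of library B-scores, with initial fluorescence B-score within 3 of them, cut at about 5.3 in these data; same plate scores as AID 2156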;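 note: B-score of peak minus minimum over baseline fluorescence ratio after K+ and Tl+ stimulus; positive B-score means potentiation of KCNQ2 with more thallium influx and brighter signal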
The depositor's hits bear a star; i = inactive; . = no result shown.

SMILES	KCNQ2 block	KCNQ2 enhance
COc1ccc(-c2c[n+]3c4n2CCCCC4=C(c2ccccc2)C3)cc1	-6.2*	-6.2
O=C1c2cccc3c([N+](=O)[O-])ccc(c23)C(=O)N1c1ccc(Cl)cn1	-7*	-7
c1ccc(N2CCOCC2)c(Nc2nc3ccccc3n3cnnc23)c1	-6.3*	-6.3
CC1(c2ccccc2Cl)NC(=O)N(CC(=O)NCc2ccc3c(c2)OCO3)C1=O (stereo not given)	i	0.43
Cc1ccc(C(=O)COC(=O)c2ccc(O)cc2)cc1	i	.
O=C(Nc1ccccc1)Nc1ccc(Cl)nc1Cl	i	0.13
Cc1ccc(N2C(=O)N(CC(=O)NC(N)=O)C(=O)C2C)cc1 (stereo not given)	i	1.7
Cc1ccc(C)c(N2CCN(C(=O)Cn3cccc3)CC2)c1	i	1.2
CC(=O)Nc1ccc(NC(=O)C2CC(=O)N(c3ccccc3Cl)C2)cc1 (stereo not given)	i	21*
Cc1ccc(C)n1-n1cnc2sc3c(c2c1=O)CCCCC3	-7.5*	-7.5
COc1ccc(N(C)S(=O)(=O)c2cccc(C(=O)NC3CCCC(C)C3C)c2)cc1 (stereo not given)	-7.3*	-7.3
O=C(NC1CCN(C(=S)Nc2ccc(F)cc2)CC1)C1CCCCC1	i	.
Cc1ccc(C(=O)N/N=C(/CC(=O)c2cccs2)C(F)(F)F)cc1	i	13*
COc1ccc(CNc2nc3nc(C)cc(C)n3n2)cc1OC	i	0.53
O=C(NNC(=O)c1ccc2ncccc2c1)c1ccc(Cl)cc1	i	8.1*
Cc1cc(OC(C)C(=O)N2CCN(c3ccc(F)cc3)CC2)c2c(C)cc(=O)oc2c1 (stereo not given)	i	.
COC(=O)c1ccc(C(=O)OC)c(NC(=O)C2CCCO2)c1 (stereo not given)	i	0.99
CCOc1cc(C(F)(F)F)cnc1/C(N)=N/O	i	.
O=C(NC(c1ccccc1)c1ccccc1)c1cccc(S(=O)(=O)NCc2ccccc2)c1	i	.
COc1ccc(S(=O)(=O)N2CCC(C(=O)NCCCc3ccccc3)CC2)cc1	i	.
CC[C@@H]1CC=C[C@H]2[C@H]1C(=O)N(Cc1ccccc1)[C@H]2c1ccoc1	-6.2*	-6.2
Cc1cccc(NC(=S)NC(=O)c2cccs2)n1	i	1.5
C[C@@H]1CC2OC(=O)[C@@]3(C)C(=O)CC[C@@](C)(C23)[C@@]1(O)CCc1ccoc1 (stereo not given in full)	i	0.09
CCOC(=O)c1ccc(NC(c2ccc(N(C)C)cc2)P(=O)(OC(C)C)OC(C)C)cc1 (stereo not given)	-6.5*	-6.5
COc1cc(CCN2C(=O)c3cccc4cccc(c34)C2=O)c(S(=O)(=O)N2CCC(C)CC2)cc1OC	-6.7*	-6.7
SMILES	KCNQ2 block	KCNQ2 enhance
CC(C)(C)n1nnnc1C(c1cccc(C(F)(F)F)c1)N1CCC(O)CC1 (stereo not given)	i	.
CCCc1cc(=O)[nH]c(SCC(=O)c2cc(C)n(CCOC)c2C)n1	i	0.18
O=C(CCCCl)NC(=S)Nc1cc(C(F)(F)F)ccc1N1CCOCC1	i	0.03
Cc1ccc(C(=O)N/N=c2\sc3ccccc3n2C)cc1	i	12*
COc1ccc(S(=O)(=O)Nc2cc(Cl)ccc2OC)cc1	i	.
COC(=O)c1cc(-c2ccc(C)o2)nc2ccccc12	i	.
CC(C)(C)NCCOCCOc1ccccc1-c1ccccc1	i	1.7
O=C(c1ccc(S(=O)(=O)N2CCOCC2)cc1)N(c1cccc(Cl)c1)C1C=CS(=O)(=O)C1 (stereo not given)	i	1.2
Cc1noc(C)c1S(=O)(=O)N(CC(=O)NC1CCC(C)CC1)c1ccc(C(C)C)cc1 (stereo not given)	-7.1*	-7.1
Cc1nn2c(SCC(=O)c3cccs3)cc(C(C)(C)C)nc2c1-c1ccccc1	i	20*
CCN(CC)C(=O)/C(=C\c1ccc2c(c1)OCO2)NC(=O)c1ccc(Br)cc1	-6.5*	-6.5
CCOC(=O)c1c(-c2ccccc2)csc1NC(=O)CCN1C(=O)c2ccccc2C1=O	i	.
COc1ccc(OC)c(NC(=O)C2CCN(C(=O)C3CC(=O)N(c4ccc(C)cc4)C3)CC2)c1 (stereo not given)	i	.
CCN(CC)CCOc1ccc(/C(=C(\Cl)c2ccccc2)c2ccccc2)cc1	-7.6*	-7.6
O=C1c2oc3ccc(F)cc3c(=O)c2C(c2ccccc2)N1CC1CCCO1 (stereo not given)	i	.
CCOCCCn1c(C)nc2c(c1=O)c1nc3ccccc3nc1n2-c1ccc(C)cc1	i	.
N=c1c2c(-c3ccccc3)c(-c3ccccc3)n(Cc3ccco3)c2ncn1CCCO	i	.
CCCN(CC(=O)Nc1cc(Cl)ccc1Cl)C(=O)c1ccccc1SCC(=O)N1CCCC1	i	0.02
CS(=O)(=O)c1ccccc1C(=O)N(CCc1ccccc1)Cc1ccccc1	-5.6*	-5.6
O=C(COc1cccc(Br)c1)NN=C1c2ccccc2-c2ccccc21	i	.
Cc1cc(C)c2c(=O)n(CC(=O)NCCCN3CCN(c4ccccc4F)CC3)sc2n1	-9.9*	-9.9
CCCCNc1c(-c2cccc(-c3ccc(OC)cc3)c2)nc2ccc(C)cn12	-6.1*	-6.1
CCC1(C)Cc2ccccc2-c2nc(NN)[nH]c(=O)c21 (stereo not given)	i	.
COC(=O)c1ccc(NC(=S)NC2CCCCC2)cc1	i	.
COc1cc(NC(=O)c2cccc(C)c2)ccc1NC(=O)c1cc2ccccc2o1	i	1.4
SMILES	KCNQ2 block	KCNQ2 enhance
C=CCn1c(SCc2c(C)noc2C)nc2sc3c(c2c1=O)CCCCC3	-6.5*	-6.5
C[C@@H](C(=O)NCCc1ccccc1F)N1C(=O)N2CCc3c([nH]c4ccccc34)[C@@]2(C)C1=O	i	.
Clc1ccc(COn2c(-c3ccc(Cl)cc3)nc3ccccc32)cc1	i	.
COCC(=O)Nc1cc(C)cn(Cc2ccccc2Cl)c1=O	i	.
COc1ccc([C@@H]2COc3c(ccc4c3C=CC(C)(C)O4)C2)c(OC)c1	-6.3*	-6.3
O=C(COC(=O)c1ccc(Sc2ccccc2)c([N+](=O)[O-])c1)NC1CCCc2ccccc21 (stereo not given)	-6.9*	-6.9
CC(C)CCNC(=S)Nc1ccc([N+](=O)[O-])cc1	i	14*
Cc1cc(SCC(=O)c2cccs2)n2nc(C)c(-c3ccc(Cl)cc3)c2n1	i	2.4
CN(C)c1ccc(N/C(N)=N/c2nc(C(F)(F)F)cc(C(F)(F)F)n2)cc1	i	.
CCCc1cc(=O)[nH]c(SCCN2C(=O)c3ccccc3C2=O)n1	i	2
COc1ccc(-c2nc(N)ncc2-c2csc(C)n2)c(O)c1OC	i	.
CCOC(=O)C1=CN(CC2CCCO2)C=C(C(=O)OCC)C1c1ccccc1C(F)(F)F (stereo not given)	i	1.5
Cc1ccc(C)c(NC(=O)C(c2ccccc2)N2CCOCC2)c1 (stereo not given)	i	0.15
Cc1ccc(C(=O)N2CCN(S(=O)(=O)N3CCCCC3)CC2)cc1	i	.
CCC(C(=O)NCc1ccco1)N(C(=O)CNS(=O)(=O)c1ccc(C)cc1)c1ccccc1F (stereo not given)	i	.
COc1ccc(-c2ccc(/C=N/NC(=O)Cc3nnc(N)s3)o2)cc1Cl	-7.4*	-7.4
COc1ccc(NC(=O)CSCC(=O)Nc2ccccc2N2CCCC2)cc1	i	0.75
Nc1nc(-c2ccccc2)c(-c2ccccc2)o1	i	.
CCN(C(=O)CCc1nnc2ccc(NCc3ccco3)nn12)c1ccccc1	i	0.69
O=C(OCC(=O)N(CCc1ccccc1)Cc1ccccc1)c1ccccc1NCCO	-6.5*	-6.5
Cc1nnc(Sc2cc(NCCO)c([N+](=O)[O-])c3nonc23)s1	-7.5*	-7.5
O=C(Cc1c(F)cccc1Cl)N(Cc1ccccc1)c1ccccn1	i	0.31
CC1(C)SC(=S)N(/N=C/c2ccc(O)cc2)C1N(O)C(=O)Nc1ccc([N+](=O)[O-])cc1 (stereo not given)	-7.5*	-7.5
Oc1ccc2ccccc2c1CNc1ccc(Br)cc1	i	.
O=c1c2ccccc2cnn1Cc1ccc(Br)cc1F	i	0.85
COc1ccc(NS(=O)(=O)c2ccc(C)c(C(=O)N3CCCCCCC3)c2)cc1	i	.

Screens deposited in PubChem by Johns Hopkins Ion Channel Center.
